# DT40 TDP1 CPT: DT40-hTDP1 cell growth loss with CPT | chicken DT40 Tdp1-/-;hTDP1 cells + 20 nM CPT, ATP luminescence, 48 h | Potency, µM (series often up to 46.2 µM), without a hit: at the highest dose activity change, negative = growth inhibition, most hits filed as inhibitors | 12% of 420,000 active | AID 686979; further: potency means the concentration at half of the fitted maximal effect; nearly all actives have a fitted effect of over 55% in size
#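 Chicken DT40 Tdp1-/- cells stably complemented with human TDP1 were seeded at 400 cells/well in medium containing 20 nM camptothecin, exposed to pin-transferred compounds, and grown at 37 °C for at least 48 hr. Viability was read as ATP luminescence.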
# CtBP-E1A blk: blocks the CtBP interaction with E1A; AlphaScreen GST-E1A/His-CtBP binding, 1536-well; hits give low values; activity change, % (concentration not given with the values); 0.49% of 340,000 active; in the data active means activity change below about -65%; inconclusive means mostly about -30% to -63%
#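 Protein mix (5X: 125 nM each GST-E1A, His-CtBP) was incubated with pinned compound 2 h at 37 deg C in dark, in 50 mM Tris pH 8.0 buffer with 300 mM NaCl. Glutathione donor and nickel acceptor beads followed; AlphaScreen signal read after 1 h.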
# IL-1B inflam inh: inflammasome signaling inhibition, IL-1 beta readout | THP-1 LPS/ATP IL-1B secretion, AlphaLISA, 16 h; hits give low values | activity change, % at 57.5 µM | 4.7% of 360,000 active | AID 743279; in the data active means activity change below about -50%; inconclusive means mostly about -30% to -49%
#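 THP-1 cells pretreated 1 hr with compounds (up to 57.5 uM final), then stimulated with LPS (250 ng/mL final) plus ATP (1.25 mM final); secreted IL-1B measured by AlphaLISA after 16 hr, decreased signal indicating inhibition.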
# Six1-Eya2 inh: blocks human Six1 binding to Eya2. Q15475+O00167. AlphaScreen GST-Six1/His-Eya2 binding, biochemical; hits give low values. activity change, % (concentration not given with the values). 0.56% of 360,000 active; in the data active means activity change below about -65%; inconclusive means mostly about -30% to -63%
#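 GST-Six1 + His-Eya2 (5X stock: 250/500 nM); Tris pH 8.0, 300 mM NaCl, 0.05% BSA, 0.02% Tween 20; GSH donor/Ni acceptor beads; 1 h 37 °C dark; AlphaScreen readout.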
# TDP1 cell noCPT: qHTS for Inhibitors of human tyrosyl-DNA phosphodiesterase 1 (TDP1): qHTS in cells in absence of CPT; 15% of 420,000 active; DT40 Tdp1-/- hTDP1 cells, no CPT, ATP luminescence, 48 h; Potency, µM (series often up to 46.2 µM), without a hit: at the top dose activity change, negative = growth inhibition, most hits filed as inhibitors; further: potency means the concentration at half of the fitted maximal effect; nearly all actives have a fitted effect of over 55% in size
#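 A cellular qHTS used chicken DT40 cells lacking endogenous Tdp1 but carrying stably transfected human TDP1. Compounds were applied without camptothecin, and cell growth kinetics were judged by ATP-dependent luminescence after ≥48 hr.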
# TDP1 block: blocks human tyrosyl-DNA phosphodiesterase 1. recombinant TDP1, AlphaScreen DNA substrate cleavage. Potency, µM (top dose mostly 130 µM), without a hit: top-dose activity change, negative = inhibition, hits mostly inhibitors. 0.28% of 350,000 active. AID 485290; further: potency means the concentration at half of the fitted maximal effect; nearly all actives have a fitted effect of over 40% in size
#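 Here, a 5' biotin and 3' phosphotyrosine-FITC DNA oligonucleotide reports Tdp1 activity: intact substrate bridges AlphaScreen beads, while cleavage leaves a 3' phosphate and drops signal. All incubations at room temperature.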
# The depositor's hits bear a star; i = inactive; ? = inconclusive; / = no result given; [ ] = remark or other dose. A selection: hits, their analogues and other compounds. The true share with any hit is near 18%. Unless noted, the call rests on the fitted dose curve; in most records, active means well fitted curve in the direction sought with a large enough effect; inconclusive means small, poorly fitted or top-dose-only effect, or another doubt; inactive means no such curve, though single readings can be large; an effect the other way counts as inactive or inconclusive. On the % scale 0 is the no-effect control and ±100 the full control effect.
SMILES,DT40 TDP1 CPT,CtBP-E1A blk,IL-1B inflam inh,Six1-Eya2 inh,TDP1 cell noCPT,TDP1 block
CCOC(=O)C1(Cc2cccc(OC)c2)CCN(Cc2cccc(OC)c2OC)CC1,?,/,-65*,-1,18µM*,/
Cc1cc(C)c(NC(=O)c2ccc(CN3CCc4ccccc4C3)cc2)c(C)c1,16µM*,-2,-17,-5,12µM*,6%
COc1ccccc1S(=O)(=O)Cc1ccc(C(=O)N2CCN(c3cc(Cl)ccc3C)CC2)o1,?,/,/,/,8.2µM*,3%
COc1ccccc1C(=O)N(Cc1nc(-c2cccc(C)c2)no1)C(C)C,21µM*,/,/,/,?,2%
COCCNC(=O)c1c(N)sc2c1CCCC2,/,/,/,/,/,2%
COc1ccccc1C(=O)Nc1ccc(Br)cc1C,-4%,0,-1,25,-21%,-6%
CC(=O)c1cccc(NC(=O)COc2cc3oc(=O)c(CC(C)O)c(C)c3cc2Cl)c1 (stereo not drawn),?,-15,-1,-5,21µM*,3%
Nc1nc(-c2ccccc2)cc(-c2ccccc2O)n1,?,18,-61*,-5,?,?
Cc1c(N=C2NC(=O)C(CC(=O)Nc3ccc(Cl)cc3)S2)c(=O)n(-c2ccccc2)n1C (stereo not drawn),-7%,-6,-15,-3,-18%,2%
CCC1C(=O)NCCN1C(=O)c1ccc2nc(Cc3cccc(Cl)c3)oc2c1 (stereo not drawn),-8%,3,i,0,?,2%[56.1 µM]
CCOc1ccccc1NC(=O)CSc1ccc(-c2sc(C)nc2C)nn1,21µM*,-21,i,-25,16µM*,5%
COC(=O)c1c(SC)nc2ccccc2c1OCc1ccccc1C,?,/,/,/,13µM*,/
O=C(NCc1ccc(F)cc1)C1CCN(C(=O)c2ccc(-n3ccc4ccccc43)s2)CC1,16µM*,/,/,/,15µM*,3%
COc1ccc(CCN2C(=O)N(c3ccc(F)cc3)C(=O)C2CC(=O)Nc2ccccc2)cc1 (stereo not drawn),?,/,/,/,?,4%
CC[C@@H]1/C=C(\C)C[C@H](C)C[C@H](OC)[C@H]2O[C@@](O)(C(=O)C(=O)N3CCCC[C@H]3C(=O)O[C@H](/C(C)=C/[C@@H]3CC[C@@H](O)[C@H](OC)C3)[C@H](C)[C@@H](O)CC1=O)[C@H](C)C[C@@H]2OC,/,/,/,/,/,10%
CCOC(=O)c1[nH]c2ccccc2c1NC(=O)C1CCCCC1,-1%,0,5,6,-16%,7%
COc1cccc(-c2cc(=O)c3cc(NC(=O)c4ccc(N(C)C)cc4)ccc3[nH]2)c1,0.92µM*,-28,144,-8,1µM*,1%
COc1ccc(NC(=O)c2cc(-c3ccc(C)o3)nc3ccccc23)cc1OC,18µM*,?,?,?,16µM*,8%
O=c1c2ccccc2ncn1-c1ccc(Cl)cc1Cl,?,/,-23,1,-15%,/
CC(=O)Nc1cc(-c2ccccc2F)cn2c(-c3ccccc3)cnc12,16µM*,-3,-25,-10,?,/
COC(=O)c1cc(-c2ccc(S(=O)(=O)N3CCCC3)cc2)c(C(F)(F)F)s1,10%,17,3,10,?,-6%
COc1cc2c3c(c1)c(N=NC(N)=S)c(O)n3C(C)(C)C=C2C,4.6µM*,-7,-19,-1,5.2µM*,8%
CC(=O)N1CCN(C(=O)c2ccc(C)c(S(=O)(=O)N3CCCCC3)c2)CC1,-17%,11,-6,0,-10%,-2%
Cc1cccc(OCCSc2nc3c([nH]2)c(=N)ncn3Cc2ccccc2)c1,21µM*,-2,-7,-5,16µM*,6%
CCCc1cc(C(=O)NCc2cccs2)no1,-10%,3,8,1,-22%,1%
SMILES,DT40 TDP1 CPT,CtBP-E1A blk,IL-1B inflam inh,Six1-Eya2 inh,TDP1 cell noCPT,TDP1 block
O=C(Nc1ccc(OC(F)(F)F)cc1)N1CCc2nc(NCc3cccc(Oc4ccccc4)c3)ncc2C1,18µM*,-4,-22,-10,21µM*,/
NS(=O)(=O)c1cccc(NC(=O)CSc2ncc(C(F)(F)F)cc2Cl)c1,-40%,16,-111*,4,-29%,4%
CCCNC(=O)c1cccc(Br)c1,4%,3,-2,2,3%,4%
COc1ccc(C(=O)NC(=S)Nc2cccc(Cl)c2N2CCOCC2)cc1[N+](=O)[O-],?,-8,10,-2,?,0%
COc1ccc(NC(=O)c2nc[nH]c2C(=O)N[C@@H](C)C(=O)OC(C)(C)C)cc1,?,-21,3,-7,-19%,2%
COc1ccc(-c2cc(NC(C)=O)c3ncc(-c4cccc(C(F)(F)F)c4)n3c2)c(OC)c1,?,-14,-5,-13,?,/
COCCOC1CCN(C(=O)C2CCC(=O)N(CCc3ccc(OC)cc3)C2)CC1 (stereo not drawn),-3%,-3,20,-3,14%,5%
COc1ccc(OC)c2sc(N(CCCN(C)C)C(=O)c3ccc(S(=O)(=O)N4CCc5ccccc5C4)cc3)nc12,/,/,/,/,/,10%
CN(C)S(=O)(=O)Nc1cccc(NC(=O)CC23CC4CC(CC(C4)C2)C3)c1,-26%,3,-73*,-11,-24%,/
COc1ccc(C2/C=C\CN(S(=O)(=O)c3cccc4cccnc34)CC(=O)N2Cc2ccc(F)cc2)cc1 (stereo not drawn),?,-6,0,0,?,15%
COc1ccc(N2C(=S)N=C(Nc3ccccc3)C23CCCCC3)cc1,?,/,16,-4,-14%,0%
O=c1[nH]nc(-c2ccc(F)cc2)cc1Cc1ccc(F)cc1,?,-20,67,1,-18%,-1%
COc1cccc(CN2C(=O)C3(SCC(=O)N3c3ccc(C)c(Cl)c3)c3ccccc32)c1 (stereo not drawn),/,/,/,/,/,6%
CCN(CC)C(=O)Cn1c(=O)n(CCCC(=O)NCc2ccc3c(c2)OCO3)c(=O)c2sccc21,2%,0,-13,-25,-5%,13%
CCN(C(=O)c1c(OC)cccc1OC)c1nnc(-c2cccnc2)s1,?,-5,3,1,?,2%
O=C(Cc1ccc(Cl)cc1)NCC(=O)N1CCN(Cc2ccccc2)CC1,?,1,i,4,?,2%
Clc1ccc(-c2noc3ncnc(NC4CCCCC4)c23)cc1,3%,/,/,/,-19%,-1%
O=C(CCc1nc2ccccc2c(=O)[nH]1)OCc1ccccc1F,-21%,8,21,-5,?,2%
CC1(C)CN(c2cccc(C#N)c2)C1=O,-1%,7,14,7,?,-4%
CCOc1ccc(NC(=O)CN(C)C(=O)c2ccc(NC3CC3)c([N+](=O)[O-])c2)cc1OCC,-19%,-9,-22,-12,-40%,-5%[0.505 µM]
CC(=O)N1c2ccc(S(=O)(=O)N3CCC(C(=O)N4CCCC(C)C4)CC3)cc2CC1C (stereo not drawn),21µM*,1,1,4,?,2%

# Compound activity deposited in PubChem BioAssay by National Center for Advancing Translational Sciences (NCATS).
